Experimental data reported in PubChem BioAssay (Tox21).
Results filed as inconclusive are left out. Where a call stands in place of a potency, no number is given. Unmarked numbers belong to inactive results. The source made the active and inactive calls. The call rests on the fitted dose curve; in most records, active means well fitted cell-killing curve with a large enough effect in the repeat runs; inconclusive means weak or mixed curves, or effect the other way; inactive means flat fitted curve, though single readings scatter.

What was measured:
[1] = cAMP Responsive Elements (CRE) small molecule antagonists, cell-based qHTS assay: qHTS cell viability counter screen (AID 2060913); further: nearly all actives have a fitted effect of over 40% in size
How it was run: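 Viability of NKH477-stimulated (0.25 uM final) CRE-bla HEK293T cells is measured by CellTiter-Glo luminescence following 3 hrs compound exposure at 37 C.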

[2] = cAMP Responsive Elements (CRE) small molecule agonists, cell-based qHTS assay: qHTS cell viability counter screen (AID 2060914); further: nearly all actives have a fitted effect of over 50% in size
How it was run: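 In the same wells as the reporter read, viability of CRE-bla HEK 293T cells was quantified by CellTiter-Glo luminescence after a 3 h compound exposure.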

| Structure (SMILES) | Potency [1] | Potency [2] | viability change, negative = cytotoxic [1] | activity change, negative = cytotoxicity [2] |
| --- | --- | --- | --- | --- |
| CC1=C(C)C(=O)C(CCCCC#CCCCC#CCO)=C(C)C1=O | inactive | inactive | – | – |
| CCNc1cccc(C)c1 | inactive | inactive | – | – |
| COc1cc(NC(C)CCCN)c2ncccc2c1 (stereo not given) | inactive | inactive | – | – |
| NC(=O)c1cc[n+](CC2=C(C(=O)[O-])N3C(=O)[C@@H](NC(=O)Cc4cccs4)[C@H]3SC2)cc1 | inactive | inactive | – | – |
| [K+] | inactive | inactive | – | – |
| CCCCCCOC(=O)CC(CC(=O)OCCCCCC)(OC(=O)CCC)C(=O)OCCCCCC | inactive | inactive | – | – |
| Cc1cc(NS(=O)(=O)c2ccc(N)cc2)nc(C)n1 | inactive | inactive | – | – |
| OCCCCCO | inactive | inactive | – | – |
| C=CCCCCCCCCC(=O)O | inactive | inactive | – | – |
| O=S1(=O)c2cccc3cccc(c23)N1CCCN1CCN(c2ccc(F)cc2)CC1 | inactive | inactive | – | – |
| O=C(O)c1cccc(N(Cc2cccnc2)c2ccc(OC(F)F)c(OC(F)F)c2)c1 | inactive | inactive | – | – |
| COc1ccc(-n2nc(C(F)F)cc2-c2ccc(S(C)=O)cc2)cc1 (stereo not given) | inactive | inactive | – | – |
| CCOC(=O)C(C#N)=C(c1ccccc1)c1ccccc1 | inactive | inactive | – | – |
| Cc1cc(C)c(NC(=O)CN(CC(=O)O)CC(=O)O)c(C)c1Br | inactive | inactive | – | – |
| NC(N)=S | inactive | inactive | – | – |
| CC(=O)N/N=C/c1ccc([N+](=O)[O-])o1 | inactive | inactive | – | – |
| COc1cc([C@@H]2c3cc4c(cc3[C@@H](O[C@@H]3O[C@@H]5CO[C@@H](C)O[C@H]5[C@H](O)[C@H]3O)[C@H]3COC(=O)[C@H]23)OCO4)cc(OC)c1O | inactive | inactive | – | – |
| c1ccc(CSCc2ccccc2)cc1 | inactive | inactive | – | – |
| c1ccc2ncccc2c1 | inactive | inactive | – | – |
| Cn1c([N+](=O)[O-])cnc1COC(N)=O | inactive | inactive | – | – |
| O=C1Nc2cc(Cl)ccc2Oc2ccccc21 | inactive | inactive | – | – |
| COc1cc(-c2ccc(N=C=O)c(OC)c2)ccc1N=C=O | inactive | inactive | – | – |
| CC1CCC2CC1C2(C)C (stereo not given) | inactive | inactive | – | – |
| CCCCCCC(C)Nc1ccc(Nc2ccccc2)cc1 (stereo not given) | inactive | inactive | – | – |
| CC(=O)/C=C/c1ccco1 | inactive | inactive | – | – |

| Structure (SMILES) | Potency [1] | Potency [2] | viability change, negative = cytotoxic [1] | activity change, negative = cytotoxicity [2] |
| --- | --- | --- | --- | --- |
| O=C1OC2(c3ccccc31)c1ccc(O)c(Br)c1Oc1c2ccc(O)c1Br | inactive | inactive | – | – |
| CSC(=O)c1cccc2nnsc12 | inactive | inactive | – | – |
| Nc1ccc(Cl)c([N+](=O)[O-])c1 | inactive | inactive | – | – |
| CC1=CC(=O)c2ccccc2C1=O | inactive | inactive | – | – |
| Cc1ccc(OC(=O)CC(C)C)cc1 | inactive | inactive | – | – |
| CCCC(=O)OC[C@@H](OC(=O)CCC)[C@@H](OC(=O)CCC)[C@H](Cn1c2nc(=O)[nH]c(=O)c-2nc2cc(C)c(C)cc21)OC(=O)CCC | inactive | inactive | – | – |
| COC(=O)c1sccc1S(N)(=O)=O | inactive | inactive | – | – |
| CC(=O)N(CC(O)CO)c1c(I)c(C(=O)NCC(O)CO)c(I)c(C(=O)NCC(O)CO)c1I (stereo not given) | inactive | inactive | – | – |
| C=C(C)C(=O)OCCOc1ccccc1 | inactive | inactive | – | – |
| CCOC(=O)C1=C(C)NC(C)=C(C(=O)OCC)C1c1ccccc1/C=C/C(=O)OC(C)(C)C | inactive | inactive | – | – |
| Nc1c(N=Nc2ccc(-c3ccc(N=Nc4cc(S(=O)(=O)O)c5ccccc5c4N)cc3)cc2)cc(S(=O)(=O)O)c2ccccc12 | inactive | inactive | – | – |
| O=Cc1ccc(CO)o1 | inactive | inactive | – | – |
| CC(C)(Oc1ccc(C2CC2(Cl)Cl)cc1)C(=O)O (stereo not given) | inactive | inactive | – | – |
| Cc1cc2c(cc1CC(=O)c1sccc1S(=O)(=O)Nc1onc(C)c1Cl)OCO2 | inactive | inactive | – | – |
| CCc1cc(Cl)c(OC)c(C(=O)NC[C@@H]2CCCN2CC)c1O | inactive | inactive | – | – |
| OC/C=C/c1ccccc1 | inactive | inactive | – | – |
| C[C@]12CC[C@@H]3c4ccc(O)cc4CC[C@H]3[C@@H]1CCC2=O | inactive | inactive | – | – |
| CC(C[N+](C)(C)C)OC(N)=O (stereo not given) | inactive | inactive | – | – |
| Oc1ccc2c(c1)-c1ccccc1C2 | inactive | inactive | – | – |
| Cc1ccc2sc3cccc(C)c3c2c1 | inactive | inactive | – | – |
| CN1C(=O)c2ccc([N+](=O)[O-])cc2C1=O | inactive | inactive | – | – |
| COc1ccc2sc(C(=O)Nc3nnn[nH]3)c(OC(C)C)c2c1 | inactive | inactive | – | – |
| C1CSCCS1 | inactive | inactive | – | – |
| O=c1c(O)c(-c2ccc(O)cc2O)oc2cc(O)cc(O)c12 | inactive | inactive | – | – |
| CCOC(=O)[C@H](CCc1ccccc1)N[C@@H](C)C(=O)N1CCC[C@H]1C(=O)O | inactive | inactive | – | – |

| Structure (SMILES) | Potency [1] | Potency [2] | viability change, negative = cytotoxic [1] | activity change, negative = cytotoxicity [2] |
| --- | --- | --- | --- | --- |
| Cc1cccc2sc(N)nc12 | inactive | inactive | – | – |
| COCCOCCOC | inactive | inactive | – | – |
| Cc1onc(-c2ccccc2Cl)c1C(=O)N[C@@H]1C(=O)N2[C@@H]1SC(C)(C)[C@@H]2C(=O)O | inactive | inactive | – | – |
| Nc1ccc(C(=O)OCCCOC(=O)c2ccc(N)cc2)cc1 | inactive | inactive | – | – |
| C[N+](C)(C)CCCCCCCCCC[N+](C)(C)C | inactive | inactive | – | – |
| CC(C)(O)c1ccc(CNC(=O)c2cccnc2Oc2ccc3nonc3c2)cc1 | inactive | inactive | – | – |
| CCn1nc(C)c2c1C(=O)NCC(c1ccc(O)cc1)=N2 | inactive | inactive | – | – |
| Cc1cc(Cl)c(C)cc1Cl | inactive | inactive | – | – |
| CCn1cc(C(=O)O)c(=O)c2cnc(N3CCNCC3)nc21 | inactive | inactive | – | – |
| CC(=O)Nc1ccc(CC(=O)O)cc1 | inactive | inactive | – | – |
| C/C(=C(\CCOP(=O)(O)O)SC(=O)c1ccccc1)N(C=O)Cc1cnc(C)nc1N | – | – | 1.04% [at 8.39 µM] | -13.5% [at 8.39 µM] |
| CCCCOc1ccc(CC(=O)NO)cc1 | inactive | inactive | – | – |
| CCCCCCCCCCCC(=O)OC[C@@H](O)[C@H]1OC[C@H](OCCO)[C@H]1OCCO | inactive | inactive | – | – |
| O=S(=O)(O)c1ccccc1 | inactive | inactive | – | – |
| CNCCCC12CCC(c3ccccc31)c1ccccc12 | inactive | inactive | – | – |
| O=c1[nH]c2ccc(S(=O)CCN3CCC(Cc4ccc(F)cc4)CC3)cc2o1 (stereo not given) | inactive | inactive | – | – |
| CC(C)c1ccc2c(C(C)C)cc(C(C)C)c(S(=O)(=O)O)c2c1 | inactive | inactive | – | – |
| CCCCCCCCCCO[C@@H]1O[C@H](CO)[C@@H](O)[C@H](O)[C@H]1O | inactive | inactive | – | – |
| O=C(O)CNC(=O)c1ccc(CO)o1 | inactive | inactive | – | – |
| COc1cc(C(=O)NCCCCCC(=O)O)cc(OC)c1OC | inactive | inactive | – | – |
| CCCCCCCCCC(C)=O | inactive | inactive | – | – |
| O=C(Oc1ccccc1)c1ccccc1C(=O)Oc1ccccc1 | inactive | inactive | – | – |
| CC(C)CC(C)CC(C)CC(C)COC(=O)c1ccccc1C(=O)OCC(C)CC(C)CC(C)CC(C)C (stereo not given) | inactive | inactive | – | – |
| N=C(N)N | inactive | inactive | – | – |
| C=CC(=O)[O-].C=CC(=O)[O-].[Zn+2] | inactive | inactive | – | – |

| Structure (SMILES) | Potency [1] | Potency [2] | viability change, negative = cytotoxic [1] | activity change, negative = cytotoxicity [2] |
| --- | --- | --- | --- | --- |
| CCOC(=O)[C@H](CCc1ccccc1)N[C@@H](C)C(=O)N(CC(=O)O)C1Cc2ccccc2C1 | inactive | inactive | – | – |
| Cc1cc2nc(N)sc2cc1C | inactive | inactive | – | – |
| CCCCCC[C@@H](O)C/C=C\CCCCCCCC(=O)OC | inactive | inactive | – | – |
| O=C(Cl)c1ccc([N+](=O)[O-])cc1 | inactive | inactive | – | – |
| ClCCl | inactive | inactive | – | – |
| CC(=O)c1ccccc1[N+](=O)[O-] | inactive | inactive | – | – |
| CCOC(OCC)OCC | inactive | inactive | – | – |
| CN1C(=O)OC(C)(C)C1=O | inactive | inactive | – | – |
| C=C(C#N)C(=O)OCC | inactive | inactive | – | – |
| CC(=O)N[C@@H](CC(C)C)C(=O)O | inactive | inactive | – | – |
| CCCCCC/C(C=O)=C\c1ccccc1 | inactive | inactive | – | – |
| CCCc1ccc(O)c(OC)c1 | inactive | inactive | – | – |
| Nc1nc(=O)n([C@@H]2O[C@H](CO)[C@@H](O)[C@@H]2F)cc1I | inactive | inactive | – | – |
| CCN1CCCC1CN (stereo not given) | inactive | inactive | – | – |
| O=C(O)c1cn(-c2ccc(F)cc2)c2cc(N3CCNCC3)c(F)cc2c1=O | inactive | inactive | – | – |
| Cc1cc(C(=O)O)ccc1[N+](=O)[O-] | inactive | inactive | – | – |
| CCC(Cl)C(Cl)C(Cl)CC(Cl)C(Cl)C(C)Cl (stereo not given) | inactive | inactive | – | – |
| Cc1cc(C)c(N=Nc2c(O)c(S(=O)(=O)O)cc3cc(S(=O)(=O)O)ccc23)cc1C | – | – | 13% [at 8.39 µM] | 4.39% [at 8.39 µM] |
| CC(=O)N1C[C@H](O)C[C@H]1C(=O)O | inactive | inactive | – | – |
| CCC(C)COC(=O)CC(C)C (stereo not given) | inactive | inactive | – | – |
| CCOC(=O)CC(C(C)=O)C(C)=O | inactive | inactive | – | – |
| C[C@@H]1C[C@H]2[C@@H]3C[C@H](F)C4=CC(=O)C(Cl)=C[C@]4(C)[C@@]3(F)[C@@H](O)C[C@]2(C)[C@@]1(O)C(=O)CO | inactive | inactive | – | – |
| Oc1ccc(C(O)CNCCCCCCNCC(O)c2ccc(O)c(O)c2)cc1O (stereo not given) | inactive | inactive | – | – |
| CCCCc1ncc(/C=C(\Cc2cccs2)C(=O)O)n1Cc1ccc(C(=O)O)cc1 | inactive | inactive | – | – |
| COc1cc(C(=O)N2CCOCC2)cc(OC)c1OC | inactive | inactive | – | – |
